Screening results (PubChem BioAssay)
VACV mCherry inh – vaccinia inhibition (mCherry reporter). Vaccinia virus mCherry reporter infection, fluorescence. Potency, µM (top dose mostly 36.5 µM), for the others: top-dose activity change, negative = inhibition, hits mostly inhibitors. 310,000 compounds, 0.63% hits. AID 720579; calls by dose curve; tested in A549 cells; note: potency is the fitted concentration of half-maximal effect; nearly all actives have a fitted effect of over 35% in size
MARV entry inh – blocks Marburg virus binding to or entry into cells. Marburg virus pseudotyped entry inhibition, cell reporter. Potency, µM (top dose mostly 37.8 µM), for the others: at the highest dose activity change, negative = inhibition, actives largely listed as inhibitors. 300,000 compounds, 1.8% hits; calls by dose curve; tested in HEK293 cells; note: potency is the fitted concentration of half-maximal effect
LASV entry inh – Lassa virus entry inhibition | Lassa virus pseudotype entry inhibition, cell reporter | Potency, µM (top dose mostly 37.9 µM), inactives show at the highest dose activity change, negative = inhibition, hits mostly inhibitors | 300,000 compounds, 1.2% hits | AID 540256; calls by dose curve; tested in HEK293 cells; note: potency is the fitted concentration of half-maximal effect; nearly all actives have a fitted effect of over 50% in size
HCV inhibitor – inhibitors of hepatitis C virus infection. Huh7.5.1 HCVcc-Cre infection, luciferase reporter, 44 h. Potency, µM (top dose mostly 41.8 µM), without a hit: top-dose activity change, negative = inhibition, usual class: inhibitors. 340,000 compounds, 3.4% hits; active = well fitted inhibition curve with a large enough effect; inconclusive = small, poorly fitted or top-dose-only effect, or another doubt; inactive = no such curve, though single readings can be large or run the other way; note: potency is the fitted concentration of half-maximal effect
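Reporter virus HCVcc-Cre (~0.5 moi) infects cells exposed to compound; seeding density 1,000 cells/well with 4 h settling beforehand. Luminescence, 15 sec read, taken 44 h post-infection following a 15 min RT substrate incubation.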
HCMV antiviral – inhibitors of human cytomegalovirus; HFF cells, HCMV-luciferase reporter, 72 h; active compounds read low; activity change, negative = inhibition, % at 57.5 µM; 410,000 compounds, 4.5% hits; AID 1259415; in the data active = activity change below about -60%; inconclusive = no clear call, values can overlap the other calls; inactive = above about -39%
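Two compound doses tested in HFFs infected with HCMV-luciferase, MOI 1 PFU/cell, 72 h at 37C. Lysate luminescence read with OneGlo; data normalized against buffer-only and 10uM Salinomycin inhibitor controls.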
VACV Venus inh – inhibitors of vaccinia virus (Venus reporter); Vaccinia virus Venus reporter expression, fluorescence; Potency, µM (top dose mostly 36.5 µM), inactives show at the highest dose activity change, negative = inhibition, actives largely listed as inhibitors; 330,000 compounds, 0.46% hits; calls by dose curve; tested in A549 cells; note: potency is the fitted concentration of half-maximal effect; nearly all actives have a fitted effect of over 30% in size
* = called active by the depositor; i = inactive; ? = inconclusive; . = not tested or not shown; [ ] = remark or other dose. A selection: hits, their analogues and other compounds. The true share with any hit is near 7.8%. % is set by controls: 0 for no effect and ±100 for the full control effect.

SMILES | VACV mCherry inh | MARV entry inh | LASV entry inh | HCV inhibitor | HCMV antiviral | VACV Venus inh
O=[N+]([O-])c1cccnc1S(=O)(=O)c1ccccc1 | -20.4% | ? | ? | ? | -99.4* | -6.3%
CC(C)CC(=O)NC(NC(=S)Nc1ccccc1)C(Cl)(Cl)Cl (stereo not given) | -25.3% | ? | . | 0.1% | 53.4 | -16.6%
O=C(OCc1cccc(C(F)(F)F)c1)c1cc(S(=O)(=O)N2CCOCC2)ccc1F | -9.6% | ? | ? | 10µM* | -10.0 | -21.0%
Cc1cc(C)nc(-c2cccc3c2OC(CNC(=O)C2CCOC2)C3)n1 (stereo not given) | -8.4% | . | . | . | . | -4.5%
Cc1cc(NC(=O)CSCC(=O)Nc2ccccc2N2CCCCC2)no1 | -9.1% | ? | ? | -2.4% | -21.0 | -23.3%
O=C1NC(Cc2ccc(O)cc2)c2nc3ccc(Cl)cc3c(=O)n2-c2cc3ccccc3cc21 (stereo not given) | -30.9% | . | . | . | -105.5* | ?
COc1ccc(-n2nc([N+](=O)[O-])c(=NCc3cccnc3)n2O)cc1 | -5.5% | ? | ? | 3.5% | 10.4 | -17.5%
Cc1c(Cl)cccc1NC(=S)NNc1ncc(C(F)(F)F)cc1Cl | . | 20.6µM* | ? | ? | -102.5* | .
Cc1cc(O)ccc1Nc1nc(-c2cccs2)cs1 | ? | ? | ? | ? | 28.5 | ?
Cc1cc(C(=O)CSc2cccc[n+]2[O-])c(C)n1-c1ccc(OC(F)F)cc1 | . | . | . | ? | -72.6* | .
Nc1nc(Nc2ccccc2F)sc1C(=O)c1ccc(Cl)cc1 | -22.1% | ? | -11.2%[46.1 µM] | . | 91.4 | -13.9%
CSC1(SC2=NCCN2)SC2(NCCN2)S1 | i | 10µM* | 9.6% | ? | ? | -11.5%
CCc1cc(C(=O)NCC2Cc3cc(C)cc(-c4cc(C(C)=O)ccc4F)c3O2)n(C)n1 (stereo not given) | -25.8% | . | . | . | . | -23.3%
COc1ccc(OC)c(Nc2nc(C)nc3c2oc2ccccc23)c1 | -1.1% | . | . | -22.4% | -17.0 | ?
CCCOC(=O)CSc1nnc2ccc3ccccc3n12 | -7.6% | -0.9%[46.1 µM] | 3.8%[46.1 µM] | . | 13.1 | -2.3%
CN1[C@@H]2CC[C@H]1CC(O[C@@H](c1ccccc1)c1ccc(Cl)cc1)C2 (stereo not given in full) | . | 3.16µM* | . | . | . | .
O=C(O)c1ccc(NC(=O)c2ccc(Cl)c(S(=O)(=O)N3CCCCCC3)c2)cc1 | -6.8% | 1.9%[46.1 µM] | 3.4%[46.1 µM] | . | 0.8 | -2.1%
COC(=O)CSc1cccc2c1C(=O)CC2c1ccccc1 (stereo not given) | i | . | . | -4.7% | 2.4 | 5.1%
O=C(Nc1ccc(Cl)c(Cl)c1)Nc1nnc(-c2ccncc2)s1 | -26.5% | -1.0% | 2.9% | 8.91µM* | -23.1 | -18.9%
CCN=c1scc(-c2ccc(F)cc2)n1/N=C/c1ccccn1 | -7.5% | ? | ? | -12.0% | -88.4* | -8.2%
Cc1ccc(C)c(Nc2nnc(-c3ccc(C)c(S(=O)(=O)NCC4CCCO4)c3)c3ccccc23)c1 (stereo not given) | -12.3% | ? | -15.5%[46.1 µM] | . | -103.8* | -13.8%
CCN(CCNC(=O)C1CCN(Cc2nc(-c3cccc(Cl)c3)oc2C)CC1)c1ccccc1 | 14.1µM* | ? | ? | ? | 83.7 | 11.2µM*
O=C1NC2(CCCCC2)N(C(=O)c2ccccc2)C2=C1CCCC2 | . | . | . | 3.16µM* | ? | .
COc1ccccc1N1CCN(Cc2ccc(O)c3ncccc23)CC1 | . | ? | 10.3µM* | 3.55µM* | -91.1* | .
NC(Cc1ccc(Cl)cc1)c1csc(Nc2ccc(-c3ccccc3)nn2)n1 (stereo not given) | ? | . | . | . | -26.2 | -27.3%
SMILES | VACV mCherry inh | MARV entry inh | LASV entry inh | HCV inhibitor | HCMV antiviral | VACV Venus inh
Fc1ccccc1COc1cccc(/C=N/n2cnnc2)c1 | . | ? | 16.9% | 17.2% | -26.1 | .
CCC(=O)N1CCN(c2nc(-c3ccccc3)c3c(c2C#N)CCCC3)CC1 | -8.2% | -20.3% | ? | 10µM* | -36.4 | -9.7%
Cc1ccc(N2CCN(C(=O)c3cc(C(=O)c4ccccc4C)c[nH]3)CC2)c(C)c1 | . | . | . | 11.2µM* | 34.6 | .
O=C(CSc1nnc(-c2ccccc2)o1)N1CCCC1 | i | 27.4%[46.1 µM] | 24.9% | -18.0% | -6.2 | -7.0%
COCc1c(C(=O)NCCc2ccc(OC(F)F)cc2)oc2ccccc12 | . | . | . | ? | -13.7 | .
CCCNc1nc(NCc2ccccc2OC)c2cnn(C)c2n1 | -23.6% | . | -9.9%[46.1 µM] | . | -33.3 | -14.6%
COc1cc(C(=O)NC(=S)Nc2ccccc2N2CCCC2)cc(OC)c1OC | i[7.34 µM] | . | . | 11.2µM* | ? | 0.0%[7.34 µM]
Cc1ccc(S(=O)(=O)Nc2cccc3cccnc23)cc1 | ? | ? | ? | ? | -105.2* | ?
COc1cc(S(=O)(=O)N(Cc2ccco2)C2CCCC2)ccc1-n1cnnn1 | -23.0% | -5.5% | ? | -4.2% | ? | -21.2%
COCCNC(=O)CN1C(=O)CCn2nc(-c3cn(C)c4ccccc34)cc21 | i | . | 26.8%[46.1 µM] | . | 8.9 | -0.6%
O=C(Nc1ccc2oc(-c3ccccc3Cl)nc2c1)c1cncc(Br)c1 | . | ? | ? | 17.8µM* | -18.1 | .
COc1cc(CCC(=O)Nc2ccc(C)c(S(=O)(=O)N3CCCCCC3)c2)cc(OC)c1OC | ? | ? | ? | 7.94µM* | -70.0* | -26.7%
CN1CCN(C2=Cc3ccccc3Sc3cc(F)ccc32)CC1 | ? | ? | -9.6% | ? | 24.6 | ?
CN(c1ccc(C(=O)O)cc1)S(=O)(=O)c1ccc(Cl)cc1 | . | -5.2% | 14.7% | -11.3% | 14.1 | -4.9%
Cc1ccc(S(=O)(=O)Nc2nc(-c3ccccc3)cs2)cc1 | -19.0% | -12.9% | 26.8% | 2.7% | ? | -1.5%
CC(C)=CCC/C(C)=C/CNC(=O)C[C@H]1C[C@H](C(=O)N2CCOCC2)[C@@]2(C)c3[nH]c4cc(-c5ccco5)ccc4c3CCN2C1=O | ? | . | . | ? | . | 11.2µM*
CC(=O)Nc1ccc(NC(=S)NC(=O)C2CC2)cc1 | -4.2% | 5.3% | -0.9% | 21.9% | 38.4 | -2.6%
C[C@@H]1CN([C@@H](C)CO)C(=O)CCCn2cc(nn2)CO[C@H]1CN(C)C(=O)Nc1ccc(N2CCN(C)CC2)cc1 | . | . | . | . | 5.8 | .
O=C1[C@H]2[C@H]3[C@H](O)[C@H](O)C/C(=N/OCc4ccccc4)[C@H]3CC[C@@H]2C(=O)N1C1CCCCC1 | . | -25.4%[14.2 µM] | . | . | . | .
Clc1ccc(-c2cn(-c3ccccc3)c3[n+]2CCS3)cc1 | -2.5% | ? | ? | -23.0% | -72.4* | -3.9%
Cc1ccc(C(=O)CSc2nc(-c3ccccc3)nc3c2CCCC3)cc1 | -5.1% | ? | 6.3%[46.1 µM] | . | 7.7 | -4.0%
COc1ccccc1NC(=S)NCCC(c1ccccc1)c1ccccc1 | -7.2% | -27.2% | -0.7% | 10µM* | ? | -12.7%
COc1ccc(-c2nc3cc(NC(=O)Cc4ccc(Cl)cc4)ccc3o2)cc1OC | ? | . | ? | . | -94.3* | ?
